Reference: the supplement of paper PMC10981050
“And” between values parts separate entries of the source, which are not always exact repeats. Identical values can stand only once. Counter-ions that a name gives are not always drawn.

Tests used:
Experiment in all cases: cell viability relative to vehicle control; higher = less cytotoxic
Conditions in all cases: 10 µM
[1] = tested on: K562
Outline: (§1)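 Mutant clones made by CRISPR editing and their isogenic wild-type counterparts, from four leukaemia lines, were exposed to a single 10 µM dose of each library compound for 48 h. The supernatant was then removed and CellTiter-Glo luminescence was read. Viability was reported as percent of the on-plate vehicle control.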

[2] = tested on: MARIMO
Outline: as §1

[3] = tested on: MOLM14
Outline: as §1

[4] = tested on: OCI-AML2
Outline: as §1

Row | Structure (SMILES) | cell viability ([1]; SRSF2 genotype: SRSF2 P95H/wt) | cell viability ([1]; SRSF2 genotype: SRSF2 wt/wt) | cell viability ([2]; SRSF2 genotype: SRSF2 P95H/wt) | cell viability ([2]; SRSF2 genotype: SRSF2 wt/wt) | cell viability ([3]; SRSF2 genotype: SRSF2 P95H/wt) | cell viability ([3]; SRSF2 genotype: SRSF2 wt/wt) | cell viability ([4]; SRSF2 genotype: P95H/wt) | cell viability ([4]; SRSF2 genotype: wt/wt)
1 | CCN1CC2(OC(=O)c3ccccc3NC(C)=O)CCC(OC)C34C1C(CC23)C1(O)CC(OC)C2CC4C1(O)C2OC (stereo not given) [Lappaconite Hydrobromide] | 102% and 86.3% | 88.2% | 86.7% | 96.2% | 89.6% | 96.4% | 97.3% | 87.2%
2 | C=C[C@@]12CN(C)[C@H]3C[C@]14C(=Nc1ccccc14)[C@@H]1C[C@@H]2[C@@H]3CO1 [Koumine] | 99.2% and 99.1% | 98.6% | 102% | 102% | 104% | 96.2% | 101% | 101%
3 | O=C(O)CNC(=O)C1C(=O)N(C2CCCCC2)C(=O)N(C2CCCCC2)C1=O | 93.8% and 88.7% | 83.9% | 86.5% | 101% | 83.8% | 94.1% | 98.8% | 98.5%
4 | COc1cc([C@@H]2c3cc4c(cc3[C@@H](O)[C@H]3COC(=O)[C@H]23)OCO4)cc(OC)c1O [4'-Demethylepipodophyllotoxin] | 36.4% and 51% | 51.2% | 26.8% | 31.3% | 13.4% | 6.99% | 20.9% | 24.2%
5 | CC(C)[C@]12O[C@H]1[C@@H]1O[C@@]13[C@@]1(C)CCC4=C(COC4=O)[C@@H]1C[C@@H]1O[C@@]13C2=O [Triptonide] | 5.3% and 13.3% | 8.48% | 12.8% | 5.79% | 2.66% | 0.71% | 5.01% | 15.2%
6 | Cc1sc2c(c1C)C(c1ccc(Cl)cc1)=NC(CC(N)=O)c1nnc(C)n1-2 (stereo not given) | 65.2% and 63.5% | 69.8% | 30% | 36.7% | 20.1% | 20.3% | 15.3% | 29.4%
7 | CN1C2CC(OC(=O)C(CO)c3ccccc3)CC1C(O)C2 (stereo not given) [Raceanisodamine] | 107% and 103% | 107% | 99% | 111% | 100% | 107% | 99.6% | 104%
8 | CNCC(O)c1ccc(O)cc1 (stereo not given) [Synephrine HCl] | 102% and 114% | 108% | 110% | 99.8% | 104% | 111% | 108% | 101%
9 | CN1C(=O)[C@@]23C[C@]4([C@]56C[C@@]78SS[C@@](CO)(C(=O)N7[C@H]5Nc5ccccc56)N(C)C8=O)c5ccccc5N[C@@H]4N2C(=O)[C@]1(CO)SS3 [Chaetocin] | 0.42% and 0.29% | 0.65% | 0.27% | 0.33% | 0.25% | 0.28% | 0.23% | 0.24%
10 | COc1ccc(C(CN(C)C)C2(O)CCCCC2)cc1 (stereo not given) [Venlafaxine HCl] | 99.9% | 98.7% | 95.8% | 99.7% | 96.9% | 98.6% | 99.8% | 107%
11 | CCC1=C[C@H]2CN3CCc4c([nH]c5ccccc45)[C@](C(=O)OC)(C2)[C@H]13 [Catharanthine] | 92.4% and 94% | 95.2% | 81% | 86.6% | 87.8% | 95.5% | 92% | 96.2%
12 | C[C@@]12N[C@@H](Cc3ccccc31)c1ccccc12 [(-)-MK 801 maleate] | 105% and 106% | 108% | 101% | 100% | 100% | 112% | 98.3% | 90.7%
13 | CN(C)C(=O)Oc1ccc[n+](C)c1 [Pyridostigmine Bromide (Mestinon)] | 93.7% and 96.7% | 95.9% | 93.5% | 98.7% | 96.6% | 94.3% | 93.2% | 97%
14 | Cn1c(CCCC(=O)O)nc2cc(N(CCCl)CCCl)ccc21 [Bendamustine HCL] | 97.2% and 96.8% | 96.3% | 94.5% | 104% | 86.3% | 97.8% | 66.5% | 83%
15 | CC[C@H]1CN2CC[C@]3(C(=O)Nc4ccccc43)[C@@H]2C[C@@H]1/C(=C\OC)C(=O)OC [Rhynchophylline] | 93.2% and 97.5% | 89.5% | 80.4% | 77.7% | 88.9% | 88.3% | 86.7% | 88.5%
16 | C[C@]12CC[C@H]3[C@@H](CC[C@@]45O[C@@H]4C(O)=C(C#N)C[C@]35C)[C@@H]1CC[C@@H]2O [Trilostane] | 92.4% and 94.7% | 97.6% | 87.4% | 92.5% | 95.4% | 102% | 123% | 118%
17 | c1cc2c(cc1[C@H]1OC[C@H]3[C@@H]1CO[C@@H]3c1ccc3c(c1)OCO3)OCO2 [Sesamin (Fagarol)] | 92.3% and 97.8% | 97.3% | 94.2% | 111% | 98.8% | 105% | 100% | 102%
18 | CCCCC(C#N)(Cn1cncn1)c1ccc(Cl)cc1 (stereo not given) [Myclobutanil] | 105% and 99.5% | 100% | 97% | 109% | 93.9% | 108% | 92.3% | 98.1%
19 | CC(NC(C)(C)C)C(=O)c1cccc(Cl)c1 (stereo not given) [Amfebutamone (Bupropion) HCl] | 86.7% and 90.3% | 95.6% | 87.9% | 94.1% | 95.1% | 95.6% | 93.1% | 90.5%

Row | Structure (SMILES) | cell viability ([1]; SRSF2 genotype: SRSF2 P95H/wt) | cell viability ([1]; SRSF2 genotype: SRSF2 wt/wt) | cell viability ([2]; SRSF2 genotype: SRSF2 P95H/wt) | cell viability ([2]; SRSF2 genotype: SRSF2 wt/wt) | cell viability ([3]; SRSF2 genotype: SRSF2 P95H/wt) | cell viability ([3]; SRSF2 genotype: SRSF2 wt/wt) | cell viability ([4]; SRSF2 genotype: P95H/wt) | cell viability ([4]; SRSF2 genotype: wt/wt)
20 | O=P1(NCCCl)OCCCN1CCCl (stereo not given) [Ifosfamide] | 98.8% and 105% | 104% | 105% | 100% | 104% | 101% | 111% | 98%
21 | COC(=O)C1=CCCN(C)C1 [Arecoline HBr] | 93.5% and 96.8% | 97.5% | 96% | 99% | 97.4% | 99.9% | 92% | 106%
22 | O=c1[nH]c2ccccc2n1C1CCN(Cc2ccc(-c3[nH]c4cc5ncnc5cc4nc3-c3ccccc3)cc2)CC1 | 56.9% and 65.9% | 61.7% | 66.5% | 76.2% | 53.6% | 43.6% | 48.8% | 47.9%
23 | O=C(O)c1nn(Cc2ccc(Cl)cc2Cl)c2ccccc12 [Lonidamine] | 97% and 107% | 101% | 107% | 97.7% | 98.1% | 95.6% | 99.5% | 92.2%
24 | Cc1cc(C(=O)CN2CCCC2)c(C)n1-c1ccc(F)cc1 | 93.7% and 94% | 89.1% | 80.6% | 98.2% | 83.7% | 94.7% | 88.4% | 85.8%
25 | CC(=O)OC1CN2CCC1CC2 (stereo not given) [Aceclidine HCl] | 99.8% and 104% | 100% | 104% | 112% | 104% | 106% | 102% | 105%
26 | C/C(=C\c1csc(C)n1)[C@@H]1C[C@@H]2O[C@]2(C)CCC[C@H](C)[C@H](O)[C@@H](C)C(=O)C(C)(C)[C@@H](O)CC(=O)O1 [Patupilone (EPO906, Epothilone B)] | 29% and 37% | 39.4% | 7.88% | 6.51% | 8.36% | 2.95% | 6.03% | 11.7%
27 | CCOC(=O)Nc1ccc(NCc2ccc(F)cc2)cc1N [Retigabine] | 98.5% | 97.3% | 93.7% | 110% | 102% | 105% | 98.5% | 110%
28 | CC1=C[C@]23C(=O)[C@@H](C=C(CO)[C@@H](O)[C@]2(O)[C@H]1O)[C@H]1[C@@H](C[C@H]3C)C1(C)C [Ingenol] | 113% and 98.6% | 111% | 109% | 107% | 111% | 108% | 68.2% | 79%
29 | CC(C)=CCC[C@](C)(O)[C@H]1CC[C@]2(C)[C@@H]1[C@H](O)C[C@@H]1[C@@]3(C)CC[C@H](O[C@@H]4O[C@H](CO)[C@@H](O)[C@H](O)[C@H]4O)C(C)(C)[C@@H]3CC[C@]12C [20S-Ginsenoside Rh2] | 98.1% and 92.1% | 105% | 104% | 106% | 103% | 106% | 97.4% | 96.2%
30 | CCOc1ccccc1-n1c(C(C)N2CCN(C(=O)COc3ccc(Cl)cc3)CC2)nc2ccccc2c1=O (stereo not given) [Erastin] |  | 63% | 21.1% | 38.8% | 6.91% | 3.65% | 0.65% | 12.4%
31 | CN1CCC(c2c[nH]c3ccc(O)cc23)CC1 | 107% and 100% | 102% | 101% | 104% | 103% | 102% | 91.8% | 105%
32 | CCCC[N+]1(C)[C@@H]2CC(OC(=O)[C@H](CO)c3ccccc3)C[C@H]1[C@@H]1O[C@@H]12 (stereo not given in full) [Butylscopolamine bromide (Scopolamine butylb] | 108% and 95.5% | 97.8% | 102% | 110% | 97.5% | 103% | 94.3% | 105%
33 | CC(C)[C@]12O[C@H]1[C@@H]1O[C@]13[C@]1(O[C@H]1C[C@H]1C4=C(CC[C@@]13C)C(=O)OC4)[C@@H]2O [Triptolide] | 5.55% and 15% | 8.7% | 10.4% | 6.31% | 2.33% | 0.54% | 5.79% | 16%
34 | CC[C@H](C)[C@@H]([C@@H](CC(=O)N1CCC[C@H]1[C@H](OC)[C@@H](C)C(=O)N[C@H](C)[C@@H](O)c1ccccc1)OC)N(C)C(=O)[C@@H](NC(=O)[C@@H](NC)C(C)C)C(C)C [Monomethyl auristatin E (MMAE)] | 11.7% and 32% | 30.1% | 7.27% | 8.86% | 0.32% | 0.5% | 0.78% | 2.69%
35 | COC1=C[C@@H]2[C@@H]3Cc4ccc(OC)c(O)c4[C@]2(CCN3C)CC1=O [Sinomenine (Cucoline)] | 103% and 95.1% | 90.5% | 97.9% | 96.2% | 89.9% | 97.3% | 95% | 97.8%
36 | Cc1cc2c(C(C)C)c(O)c(O)c(C=O)c2c(O)c1-c1c(C)cc2c(C(C)C)c(O)c(O)c(C=O)c2c1O | 2.58% and 2.65% | 13.3% | 11.7% | 15.4% | 0.51% | 1.24% | 0.59% | 1.12%
37 | C[C@H]1CC[C@@H]2N(C1)C[C@H]1[C@@H]3C[C@H]4[C@@H](C[C@H](O)[C@H]5C[C@@H](O)CC[C@@]54C)[C@@H]3CC[C@@H]1[C@]2(C)O [Peimine] | 110% and 102% | 95.8% | 97.3% | 104% | 104% | 98.6% | 99.6% | 106%
